Hits are enriched below; roughly 3% of the tested compounds scored in any of these assays.
14-3-3 Bad inh – disrupts binding of bovine 14-3-3 zeta to phospho-Bad peptide. TR-FRET 14-3-3zeta/Dy647-pBad peptide displacement, 1 h. inhibition, % at 21.7 µM. 0.71% of 220,000 active. AID 781;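 active means inhibition above about 70%, limit read from the data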
L929 necroptosis – L929 zVAD cell death inhibition; L929 zVAD necroptosis rescue, ATP luminescence, 24 h; with zVAD 60 µM; viability rescue, % at 10 µM; 0.38% of 220,000 active; AID 1377;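 active means activation, scaled between plate controls, above about 75%, limit read from the data; inactive means activation under that limit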
TNF necrop inh – inhibitors of TNF-alpha induced necroptosis in Jurkat FADD-/- cells. Jurkat FADD-/- TNF necroptosis rescue, ATP luminescence, 24 h; 0 = TNF only, 100 = no-TNF cells. activation (protection from cell death), % at 10 µM. 0.068% of 220,000 active;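 active means activation, meaning protection from cell death, of at least 50% relative to plate controls; inactive means activation below 50%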;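 further: necroptosis triggered by 40 ng/mL TNF-alpha added together with compound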
m-calpain inh – inhibitors of pig calpain II; 0.37% of 220,000 active; inhibition, % at 16 µM; AID 1236; purified calpain II, fluorogenic peptide substrate, 30 min;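 active means inhibition above about 50%, limit read from the data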
Efa HMGR inh – blocks class II HMG-CoA reductase of Enterococcus faecalis; inhibition, % at 10 µM; 0.41% of 190,000 active; AID 1066; purified E. faecalis HMGR, NADPH absorbance 340 nm kinetic;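 active means inhibition above a set limit, the median over all tested compounds plus 3 SD, cut at about 9.5% in these data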;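 further: enzyme runs in reverse so mevalonate oxidation gives rising NADPH absorbance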
ROMK primary – modulates human ROMK potassium channel activity; B-score at 10 µM; Tet-inducible ROMK, thallium flux fluorescence; actives lie on both sides; 2% of 130,000 active; P48048; AID 1918;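 active means signal ratio slope over the read window, or its plate-corrected B-score, at least 3 SD from the plate mean, either direction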;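 further: B-score of the F/F0 ratio slope over 7 to 12 s after thallium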
Target sequence (P48048 whole entry, looked up): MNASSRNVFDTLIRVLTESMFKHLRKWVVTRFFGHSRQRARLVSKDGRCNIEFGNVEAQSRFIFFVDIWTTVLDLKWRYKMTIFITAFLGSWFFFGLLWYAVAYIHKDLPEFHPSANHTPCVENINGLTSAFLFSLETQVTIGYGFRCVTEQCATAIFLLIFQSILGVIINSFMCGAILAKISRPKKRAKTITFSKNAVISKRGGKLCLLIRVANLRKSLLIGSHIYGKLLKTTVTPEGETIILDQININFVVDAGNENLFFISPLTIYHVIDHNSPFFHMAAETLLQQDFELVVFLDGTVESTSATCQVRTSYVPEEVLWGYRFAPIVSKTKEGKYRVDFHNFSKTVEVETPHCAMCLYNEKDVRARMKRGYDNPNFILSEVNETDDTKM
Hits are given with their value; . = inactive; / = no result given; ! = not confirmed by another sample; [ ] = dose if it differs, or a comment.

SMILES	14-3-3 Bad inh	L929 necroptosis	TNF necrop inh	m-calpain inh	Efa HMGR inh	ROMK primary
Cc1ccc(NS(=O)(=O)c2cc(OCC(N)=O)c(C)cc2Cl)cc1	.	.	.	.	.	.
Cc1c(-c2ccccc2)[n+](=O)c(-c2ccc(Cl)cc2)c(C)n1[O-]	.	.	.	.	.	.
CCCCNC(=S)N/N=C/C1=CCC2CC1C2(C)C (centres undefined)	.	.	.	.	.	.
Cc1ccc(S(=O)(=O)N2CCN(CC(=O)N/N=C/c3ccco3)CC2)cc1	.	.	.	.	.	.
O=S(=O)(c1ccccc1)N1CCN(Cc2cccc(Cl)c2)CC1	72.4	.	.	.	.	/
Cc1ccc2nc(-c3cccnc3)cc(C(=O)N3CCN(c4ccc([N+](=O)[O-])cc4)CC3)c2c1	.	.	.	.	.	.
O=C(O)c1ccc(-n2cccc2/C=N\NC(=O)c2cc3cc(Br)ccc3o2)cc1	80	.	.	.	/	.
COc1ccccc1NC(=S)NC(=O)c1ccc(Cn2cc(Br)cn2)cc1	.	/	.	.	.	.
CC(=O)C1=C(O)C(=O)N(C)C1c1ccccc1F (centres undefined)	.	.	.	.	15.5	.
COc1ccc(CN2CCN(S(=O)(=O)c3ccc(F)cc3)CC2)cc1OC	70.4	.	.	.	.	/
CC(=O)N(NC(=O)c1ccccc1Cl)C1CC(=O)N(c2ccc(C)cc2)C1=O (centres undefined)	.	.	.	.	.	/
C/C=C(/C)C(=O)O[C@H]1[C@@H](O)c2c(ccc3ccc(=O)oc23)OC1(C)C	.	.	.	.	.	.
O=C(Nc1ccccc1)Nc1ccc2ocnc2c1	.	.	.	.	17.7	.
CC(=O)N(C(C)=O)C1=C(C#N)C2(CCCCC2)Cc2ccccc21	.	.	.	.	.	/
COc1ccc(CN2C(=O)c3cccnc3C2Nc2cc(Cl)ccc2OC)cc1 (centres undefined)	96[fluorescence artefact?]	.	.	.	.	.
O=C(c1ccco1)N(Cc1ccc([N+](=O)[O-])cc1)c1ccc(Br)cc1	.	.	.	.	.	/
COCC1CCN(Cc2cn[nH]c2-c2cc(OC)c(OC)c(OC)c2)CC1	.	.	.	.	11	.
Cn1cc(Cl)c(-c2n[nH]c(=S)n2-c2ccc(F)cc2)n1	.	/	.	.	.	.
O=C1NC(=Nc2ccccc2)S/C1=C/c1cccs1	.	.	.	106	.	.
O=C(O)CCN1C(=O)/C(=C/c2ccc(-c3nc4ccccc4s3)o2)SC1=S	.	.	.	.	.	/
O=C1/C(=C/c2cccnc2)Sc2ccccc21	.	.	.	.	.	-4.5
Cc1cc(CNC(=O)CC2C(=O)NCCN2CC(C)(C)C)nn1C (centres undefined)	.	.	.	.	.	.
COC(=O)CN1C(=S)N(Cc2ccccc2)C(=O)C1CC(=O)Nc1ccc(OC)cc1 (centres undefined)	.	.	.	.	.	.
O=[N+]([O-])c1ccc(N/N=C/c2sc(N3CCOCC3)nc2-c2ccccc2)c(S(=O)(=O)Nc2ccccc2Cl)c1	.	.	.	.	.	-5.04
CCOc1ccc(OCc2ccc(C(=O)N3CCOCC3)cc2)cc1	.	.	.	.	.	.
SMILES	14-3-3 Bad inh	L929 necroptosis	TNF necrop inh	m-calpain inh	Efa HMGR inh	ROMK primary
CCSc1nnc2ccc(-c3ccco3)nn12	.	.	.	.	.	.
Cc1ccc2nc(NC(=O)CN(C)S(=O)(=O)c3cccc4nsnc34)sc2c1	.	.	.	53	.	/
CN(C)CCCOC(=O)COc1ccc(Br)cc1	.	.	.	.	/	.
Cc1[nH][nH]c(=O)c1C(c1c(C)[nH][nH]c1=O)c1cn(Cc2ccc(F)cc2)c2ccccc12	.	.	.	.	53	-4.8
Cc1c(O)ccc(C(=O)CN2C(=O)c3ccccc3C2=O)c1O	.	.	.	78	.	/
NCCCC[C@@H]1NC(=O)c2cc([N+](=O)[O-])cc(I)c2SC[C@@H](C(N)=O)NC(=O)[C@H](Cc2ccc(O)cc2)NC1=O	72[fluorescence artefact?]	.	.	.	.	.
COc1cc(CNCc2ccncc2)cc(Br)c1OCc1ccccc1F	83	.	.	.	.	.
O=C(CSc1ncnc2[nH]ncc12)Nc1nc(-c2ccc(F)c(F)c2)cs1	74	.	.	.	.	.
